TDP1 cell noCPT: qHTS for Inhibitors of human tyrosyl-DNA phosphodiesterase 1 (TDP1): qHTS in cells in absence of CPT | AID 686978, 2013 | Potency, µM (titrated, usually from 46.2 µM), without a hit: at the top dose activity change, negative = growth inhibition, usual class: inhibitors | DT40 Tdp1-/- hTDP1 cells, no CPT, ATP luminescence, 48 h | hit rate 15% among 420,000; also: nearly all actives have a fitted effect of over 55% in size
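Readout: luminescence from CellTiter-Glo after 30 min in the dark at RT. Cells: DT40 Tdp1-/- with stable hTDP1, 400/well. Exposure: compounds alone, ≥48 hr, 37 °C.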
KB-V1 MDR tox: qHTS assay for MDR1-selective chemotherapeutics: Primary screen using the drug-selected MDR subline cells KB-V1; KB-V1 MDR cells viability, CellTiter-Glo, 72 h; Potency, µM (doses to about 46.1 µM), actives largely listed as cytotoxic; hit rate 3.4% among 400,000; AID 1347076, 2019; also: nearly all actives have a fitted effect of over 60% in size
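KB-V1, DMEM (no phenol red) + 10% FBS; cpd pin-transferred, titration series; 72 h, 37 degrees C; CellTiter-Glo, luminescence. Data normalized, curve-fit.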
HT1080 IDH1KD tx: qHTS for induction of synthetic lethality in tumor cells producing 2HG: qHTS for the HT-1080-IDH1KD cell line; HT-1080 IDH1 knockdown viability, ATP luminescence, 48 h; Potency, µM (series often up to 46.1 µM), inactives show at the top dose activity, negative = toxicity, actives largely listed as cytotoxic; hit rate 2% among 360,000;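 also: 0% = DMSO wells and -100% = cell-free medium wells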
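HT-1080-IDH1KD cells (IDH1 knocked down), 750/well in RPMI with 5% FBS, treated with compound 48 h at 37 degrees C. Viability by CellTiter-Glo luminescence, normalised to DMSO and no-cell wells; concentration-response curves classed.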
HT1080-NT tox: qHTS for induction of synthetic lethality in tumor cells producing 2HG: qHTS for the HT-1080-NT fibrosarcoma cell line; HT-1080-NT fibrosarcoma viability, CellTiter-Glo ATP luminescence, 48 h; Potency, µM (titrated, usually from 46.1 µM), inactives show at the highest dose activity, negative = less viability, usual class: cytotoxic; hit rate 1.6% among 360,000; AID 686970, 2013;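 also: NT is the 2HG producing partner of a matched IDH1 knockdown line; 0% = DMSO-treated cells and -100% = media-only wells without cells; nearly all actives have a fitted effect of over 55% in size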
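750 cells/well, RPMI + 5% FBS; 2 h settle, compound pin-transfer, 48 h at 37 degrees C. CellTiter-Glo 10 min RT, luminescence. Normalized to DMSO and media-only wells.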
DT40 TDP1 CPT: qHTS for Inhibitors of human tyrosyl-DNA phosphodiesterase 1 (TDP1): qHTS in cells in presence of CPT; chicken DT40 Tdp1-/-;hTDP1 cells + 20 nM CPT, ATP luminescence, 48 h; Potency, µM (doses to about 46.2 µM), inactives show at the highest dose activity change, negative = growth inhibition, actives largely listed as inhibitors; hit rate 12% among 420,000; also: nearly all actives have a fitted effect of over 55% in size
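Chicken DT40 Tdp1-/- cells stably complemented with human TDP1 were seeded at 400 cells/well in medium containing 20 nM camptothecin, exposed to pin-transferred compounds, and grown at 37 °C for at least 48 hr. Viability was read as ATP luminescence.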
KB-3-1 cytotox: qHTS assay for MDR1-selective chemotherapeutics: Primary screen using the parental adenocarcinoma cell KB-3-1 | KB-3-1 viability, CellTiter-Glo ATP luminescence, 72 h | Potency, µM (top dose mostly 46.1 µM), most hits filed as cytotoxic | hit rate 1.4% among 400,000; also: nearly all actives have a fitted effect of over 60% in size
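Cells are dispensed, compounds pinned in, plates held at 37 °C for 72 h, then CellTiter-Glo is added and luminescence read after 10 minutes. Cell line: parental KB-3-1 in phenol-red-free DMEM, 10% FBS.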
The depositor's hits bear a star; i = inactive; ? = inconclusive; / = not tested or not shown. Shown are actives, neighbours in structure and some others; about 19% of the full set was active somewhere. Calls follow the shape of the dose curve; as a rule, active = well fitted curve in the direction sought with a large enough effect; inconclusive = small, poorly fitted or top-dose-only effect, or another doubt; inactive = no such curve, though single readings can be large; an effect the other way counts as inactive or inconclusive. Unless noted, % is scaled to controls: 0 for no effect and ±100 for the full control effect; potency is read from the fitted curve at half-maximal effect.

SMILES	TDP1 cell noCPT	KB-V1 MDR tox	HT1080 IDH1KD tx	HT1080-NT tox	DT40 TDP1 CPT	KB-3-1 cytotox
Cc1cc(C)c(C(N)=O)c(SCC(=O)c2ccc(Cl)cc2)n1	?	i	-6%	0%	?	i
CCCOc1ccc(-c2nc(N3CCCCC3)c3ccccc3n2)cc1	-19%	i	/	/	-5%	i
Cc1ccc(/C=N/Nc2ccc3ccccc3n2)o1	4.1µM*	8.2µM*	-23%	-29%	2.3µM*	i
COc1ccccc1NC(=O)CSc1nnc2c(n1)[nH]c1ccccc12	?	12µM*	/	/	?	i
O=C(N/N=C/c1ccccn1)c1cc(-c2ccc(Br)s2)[nH]n1	?	i	?	?	?	i
CCOc1ccc(NC(=O)CC2C(=O)N(c3ccccc3)C(=O)N2CCc2sccc2C)cc1 (stereo not given)	18µM*	?	/	/	15µM*	?
CCc1ccc(-c2nc(SCC(=O)N3CCOCC3)n[nH]2)cc1	-12%	i	-2%	-6%	10%	?
Cc1cc(C)c(C(N)=O)c(SCC(=O)c2cc(C)c(C)cc2C)n1	-26%	?	-24%	-16%	-27%	i
COC(=O)c1ccccc1C(=O)N1CCCC(CNC(=O)c2ccc(F)cc2)C1 (stereo not given)	-3%	?	0%	1%	15%	i
CC(=O)Nc1ccc(NC(=O)C/C(C)=N/NC(=O)c2cccc3ccccc23)cc1	-1%	i	?	?	7%	i
O=C(C1CCCN(Cc2ccccc2)C1)N1CCc2ccccc2C1 (stereo not given)	?	23µM*	-24%	-28%	?	i
Cc1nc2ccccc2c2oc(C(=O)Nc3ccc(C(C)C)cc3)cc12	21µM*	i	?	?	?	?
O=S(=O)(Nc1cc(F)ccc1F)c1ccc2[nH]c3c(c2c1)CCCCC3	?	i	/	/	?	i
O=C(Nc1ccc2c(c1)OCO2)C1Cc2c(-c3ccc4c(c3)OCO4)ccnc2O1 (stereo not given)	6.5µM*	8.2µM*	4.1µM*	?	6.5µM*	?
CCOC(=O)c1sc(NC(=O)c2cc3n(n2)C(C(F)(F)F)CC(c2cccs2)N3)c(C(=O)OCC)c1C (stereo not given)	13µM*	i	-12%	-6%	?	i
Cc1cccc(C)c1NC(=O)C1(NC(=O)C2CCCN2C(=O)OC(C)(C)C)CCCCC1 (stereo not given)	-7%	?	23%	11%	-14%	i
CCc1nnc2c(N3CCN(c4cccc(C)c4)C(C)C3)nc3ccccc3n12 (stereo not given)	?	i	/	/	21µM*	i
O=C(Nc1ccc(Br)cc1)C1CCN(S(=O)(=O)c2cccc3nsnc23)CC1	-21%	i	/	/	?	i
Cc1c(C(=O)NCc2ccc3c(c2)OCCO3)sc(=O)n1Cc1ccc(S(=O)(=O)N(C)C)cc1	15µM*	9.2µM*	?	-1%	18µM*	?
COc1ccc(CNCC(O)(c2ccccc2)c2ccc(F)cc2)cc1 (stereo not given)	15µM*	i	?	-27%	21µM*	i
Cc1ccc(C(=O)NCC(=O)NCC(=O)OCC(=O)c2ccc(Br)cc2)cc1	?	i	-3%	-19%	-22%	i
Cc1ccccc1CNC(=O)c1ccc(CN2CC(=O)N3CCCCC3C2=O)cc1 (stereo not given)	-7%	i	/	/	-9%	i
Cc1ccccc1NC(=O)c1csc2c1CCCC2	21µM*	?	?	?	5.8µM*	i
CC(C)=CCN1CCN(Cc2nc(-c3ccccc3)cs2)CC1CCO (stereo not given)	?	?	-1%	0%	?	i
CSc1ccc(CCNC(=O)CCc2c(C)nc3c(-c4ccccc4)c(C)nn3c2C)cc1	21µM*	i	/	/	?	i
SMILES	TDP1 cell noCPT	KB-V1 MDR tox	HT1080 IDH1KD tx	HT1080-NT tox	DT40 TDP1 CPT	KB-3-1 cytotox
O=c1[nH]cccc1-c1nc2ccccc2n1Cc1ccc(F)cc1	-7%	i	-1%	4%	-29%	i
O=C(CSCC(=O)N1CCOCC1)Nc1nc(-c2ccc3c(c2)OCO3)cs1	-28%	i	-5%	-2%	-29%	i
CCOC(=O)N1CCC(NC(=O)C2CCCN(S(C)(=O)=O)C2)CC1 (stereo not given)	-8%	i	8%	8%	-11%	i
CCCS(=O)(=O)N1CCCC(C(=O)N2CCN(C(=O)OCC)CC2)C1 (stereo not given)	-8%	i	8%	14%	2%	i
O=C(COc1ccccc1C(=O)Nc1ccccc1)Nc1ccccc1F	16µM*	i	/	/	?	i
O=C(c1ccccc1)N1CCN(c2cc(Cl)nc3cc(-c4cccc(Cl)c4)nn23)CC1	4.6µM*	i	-6%	-1%	16µM*	i
COc1ccc(/C=N/NC(=O)c2ccoc2C)cc1COc1c(C)cccc1C	15µM*	?	5.2µM*	4.6µM*	12µM*	?
CCOc1ccc(-c2cc3nc(C4CCN(C(=O)OC(C)(C)C)CC4)c(C(=O)Nc4ccc(C)cc4Cl)cn3n2)cc1	?	i	/	/	?	i
Cc1c(C(=O)C(=O)N2CC=C(c3ccccc3)CC2)c2ccccc2n1C	2.6µM*	3.7µM*	2.3µM*	2.6µM*	2.9µM*	2.9µM*
CCCOc1ccc(-c2nonc2NC(=O)c2oc3ccc(Cl)cc3c2C)cc1OCCC	7.3µM*	i	/	/	?	i
Cc1nn(CC(=O)NCc2ccccc2Cl)c(=O)c2cccn12	-15%	i	/	/	-17%	i
O=C(NCc1ccccc1)c1nc[nH]c1C(=O)N1CCc2ccccc2C1	?	i	5%	4%	?	i
O=C(Cc1c[nH]c2ccccc12)N1CCN(S(=O)(=O)c2cccc(Cl)c2Cl)CC1	?	?	-13%	-13%	-70%	?
CCOc1c(Cl)cc(C(=O)N(Cc2ccc(N(C)C)cc2)Cc2ccco2)cc1Cl	13µM*	/	/	/	23µM*	/
Cc1cccc(-c2nc3scc(CCNS(=O)(=O)c4ccc(F)cc4C)n3n2)c1	16µM*	/	/	/	?	/
